Data taken from PubChem BioAssay (NCI).
Compounds without any hit were thinned out: in the full panel of roughly 83,000, 20% have a hit.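 A percent growth of 40 corresponds to 60% growth inhibition; 0 means no net growth; -100 means all cells died. Active threshold: below 10.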 The source made the active and inactive calls.

Key:
Experiment in all cases: NCI-60 one-dose screen, 48 h (100 = growth as untreated, 0 = no growth, -100 = all killed)
Settings in all cases: 10 µM unless noted
[1] = tested on: NCI-H23 lung
[2] = tested on: NCI-H226 lung
[3] = tested on: NCI-H322M lung
[4] = tested on: HOP-62 NSCLC
[5] = tested on: NCI-H460 lung
[6] = tested on: HOP-92 NSCLC
[7] = tested on: NCI-H522 lung
[8] = tested on: A549/ATCC NSCLC
[9] = tested on: 786-0 renal
[10] = tested on: COLO 205 colon
[11] = tested on: DU-145 prostate
[12] = tested on: MALME-3M melanoma
[13] = tested on: MDA-MB-231 breast
[14] = tested on: RXF 393 renal
[15] = tested on: SF-268 CNS
[16] = tested on: SF-295 CNS
[17] = tested on: SF-539 CNS
[18] = tested on: UACC-257 melanoma
[19] = tested on: M14 melanoma
[20] = tested on: K-562 leukemia

Measured: growth

C=C1C(=O)O[C@H]2[C@H]1CC/C(COC(=O)c1cccc3ccccc13)=C\CC[C@@]1(C)O[C@@H]21
inactive: [3] 36.8% | [16] 47.8%
active: [1] 0.789% | [2] -79.9% | [4] -45.7% | [5] 7.53% | [6] -67.9% | [7] -84.5% | [8] -55% | [9] -77.9% | [10] -70.7% | [11] -95.1% | [12] -74.5% | [13] -67.7% | [14] -89.6% | [15] -66.4% | [17] -93.1% | [18] -13.9% | [19] -58.7%

C=C1C(=O)O[C@H]2[C@H]1CC/C(CNC(=O)/C1=C/CC[C@@]3(C)O[C@H]3[C@H]3OC(=O)C(=C)[C@@H]3CC1)=C\CC[C@@]1(C)O[C@@H]21
active: [7] -28.3%
inactive: [1] 99.6% | [2] 92.4% | [3] 96% | [4] 93.8% | [5] 104% | [6] 84.5% | [9] 93.1% | [10] 71.8% | [11] 105% | [12] 104% | [13] 102% | [14] 99.3% | [15] 98.5% | [16] 97.6% | [17] 95.6% | [18] 79.9% | [19] 95.2%

CCCCCCCCCCCC(=O)OCCNC(=O)C[n+]1ccccc1
inactive: [1] 107% | [2] 98.7% | [3] 99.4% | [4] 102% | [5] 120% | [6] 68.7% | [7] 102% | [9] 112% | [10] 105% | [11] 131% | [20] 117% | [12] 96.3% | [13] 99.6% | [14] 110% | [15] 104% | [16] 78.7% | [17] 105% | [18] 106% | [19] 102%

CCOc1ccccc1C(=O)N1CCN(c2cc(Cl)cc(Cl)c2)CC1
inactive: [1] 24.3% | [2] 65.6% | [3] 35% | [4] 27.1% | [6] 18.2% | [9] 14.5% | [12] 45.3% | [14] 40.9% | [15] 30% | [16] 17.9% | [18] 51.1%
active: [5] 5.68% | [7] -6.41% | [10] -65.9% | [11] 8.76% | [13] 6.62% | [17] -4.39% | [19] -23.3%

O=C(NCCNc1nccc(-c2c(-c3cccc(O)c3)nc3sccn23)n1)c1ccccc1
active: [12] 9.31%
inactive: [1] 82.6% | [2] 54.5% | [3] 101% | [4] 119% | [5] 42.4% | [7] 72.7% | [8] 56.3% | [9] 66.5% | [10] 48.5% | [11] 90.4% | [20] 62.7% | [13] 80% | [14] 62.6% | [15] 80.7% | [16] 67.4% | [17] 73.2% | [18] 11.3% | [19] 15.3%

COc1ccc(-c2cnc(-c3ccc(F)cc3)[nH]2)cc1
inactive: [1] 88.2% | [2] 85.4% | [3] 213% | [4] 46.5% | [5] 103% | [6] 82.5% | [7] 85.9% | [10] 111% | [11] 113% | [20] 57.1% | [12] 288% | [13] 100% | [15] 92.6% | [16] 96.6% | [17] 105%
active: [8] -55.7% | [18] -25.1% | [19] -17.3%

C=C1C(=O)O[C@H]2[C@H]1CC/C(COC(=O)CCCC(=O)OC/C1=C/CC[C@@]3(C)O[C@H]3[C@H]3OC(=O)C(=C)[C@@H]3CC1)=C\CC[C@@]1(C)O[C@@H]21
active: [2] -44.4% | [7] -80.3% | [9] -34.1% | [10] -44.9% | [20] 7.38% | [12] -8.44% | [13] 2.73% | [14] -74.2% | [17] 0.465% | [18] -39.9% | [19] -33.1%
inactive: [1] 29.2% | [3] 90% | [4] 79.6% | [5] 64.5% | [8] 73.5% | [11] 20.8% | [15] 44.2% | [16] 78.3%

CC1CCC(C(C)C)C(NN)C1 (configuration not stated)
inactive: [1] 106% | [2] 88% | [3] 91.2% | [4] 96% | [5] 108% | [7] 70.9% | [8] 80.6% | [9] 98.8% | [10] 103% | [11] 109% | [20] 92.2% | [12] 112% | [13] 108% | [14] 115% | [15] 107% | [16] 107% | [17] 103% | [18] 78.6%

Cc1nc(-c2ccc(Cl)cc2)ccc1NC(=O)Nc1cccc(C(F)(F)F)c1
inactive: [1] 95.6% | [2] 97.9% | [3] 109% | [4] 109% | [5] 64.5% | [7] 52.9% | [8] 93.1% | [9] 101% | [10] 121% | [11] 97.6% | [20] 80.6% | [12] 126% | [13] 115% | [14] 104% | [15] 98.4% | [16] 98.4% | [17] 94.1% | [18] 98.9% | [19] 101%
